# Source: PubChem (Broad Institute)
# Only some compounds are listed: those with a hit (about 0.86% of all), similar ones and a draw of the others.
# BJeLR viab HTS: lowers viability of BJeLR cells. actives 0.64% (n = 30,000). BJeLR fibroblasts viability, CellTiterGlo ATP luminescence, 48 h; HRASV12, hTERT and SV40 LT/ST transformed. viability loss activity score, % (no concentration beside the values); in the data active = viability loss activity score above about 50%;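 note: higher score means fewer live cells and less ATP luminescence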
# A1 inh: blocks A1 activity | MEF A1-2A-BIM cells, caspase-Glo luminescence, 3 h; percent of clofoctol signal, DMSO as zero | actives 0.51% (n = 21,000) | caspase activation, % (concentration not given with the values) | AID 2241;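 active = most replicate scores above 10, or exactly half above 10 with mean activity above 10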;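 note: effector caspase 3 and 7 activity cleaving a DEVD luciferin substrate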
# Numbers without * were called inactive; . = no result shown.
SMILES,BJeLR viab HTS,A1 inh
CCOC(=O)c1c(NC(=O)C2C(C)(C)C2(C)C)sc2c1CCC2,-1,-1
CN(C)C(=O)Oc1cccc(N)c1,0,1
CCN1CC2(COC)CCC(O)C34C5CC6C(OC)CC(O)(C5C6O)C(C(OC)C23)C14 (centres undefined),3,0
CC1OC(O[C@H]2C[C@@H](O)[C@]3(CO)[C@H]4[C@H](O)C[C@]5(C)[C@@H](C6=CC(=O)OC6)CC[C@]5(O)[C@@H]4CC[C@]3(O)C2)C(O)C(O)C1O (some centres undefined),100*,2
CC[C@H]1CN2CCc3cc(OC)c(OC)cc3[C@@H]2C[C@@H]1C[C@H]1NCCc2cc(O)c(OC)cc21,94*,19*
C[C@@H]1CCC/C=C/[C@H]2C[C@@H](O)C[C@@H]2[C@@H](O)/C=C\C(=O)O1,39,5
CN(C)C(=O)Oc1nnc(SCCS(=O)(=O)c2ccc(F)cc2)n1-c1ccccc1,-2,0
Fc1ccc(Sc2c(F)c(F)nc(N3CCNCC3)c2F)cc1,0,2
COC(=O)[C@@]1(O)C[C@@H]2O[C@@]1(C)n1c3ccccc3c3c4c(c5c6ccccc6n2c5c31)C(=O)NC4,.,13*
C=C1[C@@H](C)[C@H]2[C@H](Cc3ccccc3)NC(=O)[C@]23[C@H](OC(C)=O)C=C[C@](C)(O)C(=O)[C@@H](C)C/C=C/[C@H]3[C@@H]1O,20,16*
C[C@@H]1O[C@@H](O[C@H]2[C@H](O)[C@@H](O)[C@H](O[C@@H]3C=C4CC[C@@H]5C(CC[C@]6(C)[C@@H](c7ccc(=O)oc7)CC[C@]56O)[C@@]4(C)CC3)O[C@@H]2CO)[C@H](O)[C@H](O)[C@H]1O (some centres undefined),125*,2
COc1cc2c(cc1O)CCNC2C (centres undefined),-4,-1
CCNCC(O)c1cccc(OC(=O)c2ccccc2C)c1 (centres undefined),-7,0
COc1ccc2c(c[n+](C)c3c4cc5c(cc4ccc23)OCO5)c1OC,79*,161*
C=CC/C=C\C/C=C\CCCCCCCc1cc(O)cc(O)c1,.,0
CC(C)[C@]12O[C@H]1[C@@H]1O[C@]13[C@]1(O[C@H]1C[C@H]1C4=C(CC[C@@]13C)C(=O)OC4)[C@@H]2O,90*,16*
COc1ccc2c(c1OC)C(=O)O[C@H]2[C@H]1c2cc3c(cc2CCN1C)OCO3,-6,1
O=C(NC(=O)c1ccccc1Cl)Nc1ccc2c(c1)S(=O)(=O)C=C2,-1,0
COc1ccc2c(c1OC)CN1CCc3cc4c(cc3C1C2)OCO4 (centres undefined),3,-1
CC(=O)NC1C(OC2OC(CC(O)C3OC(n4ccc(=O)[nH]c4=O)C(O)C3O)C(O)C(O)C2NC(=O)/C=C/CCCCCCCCCC(C)C)OC(CO)C(O)C1O (centres undefined),10,3
C[C@H]1O[C@@H](O[C@H]2C[C@@H](O)[C@]3(CO)C4C(CC[C@]3(O)C2)[C@@]2(O)CC[C@H](C3=CC(=O)OC3)[C@@]2(C)C[C@H]4O)[C@@H](O)[C@@H](O)[C@H]1O (some centres undefined),117*,-1
CC(C)c1cc2c(cc1O)[C@@]1(C)C[C@@H](O)CC(C)(C)C1CC2 (some centres undefined),2,0
C/C=C(\C)[C@H](O)[C@H](C)/C=C(C)/C=C/C/C(C)=C/Cc1[nH]c(OC)c(OC)c(=O)c1C,26,0
CC[C@H]1CN2CC[C@H]1C[C@@H]2[C@@H](O)c1ccnc2ccc(OC)cc12,-4,0
Cc1cc(-n2c(=S)[nH]c3ccccc3c2=O)ccc1Br,1,1
SMILES,BJeLR viab HTS,A1 inh
CCC(C)[C@H]1C(=O)O[C@H](C(C)C)C(=O)N(C)[C@@H](C(C)CC)C(=O)O[C@H](C(C)C)C(=O)N(C)[C@@H](C(C)CC)C(=O)O[C@H](C(C)C)C(=O)N1C (some centres undefined),91*,86*
Cc1cc(Br)c(NC(=O)C2C(C)(C)C2(C)C)c(Br)c1,-2,0
CCOC(=O)C1=NN(c2ccc(C)cc2)C2c3cccc4cccc(c34)C12 (centres undefined),-2,-1
Cc1cc(OCc2c(F)cccc2Cl)c2c3c(c(=O)oc2c1)CCCC3,-1,1
C[C@@H]1C(=O)O[C@H]2[C@H]1CC[C@@]1(C)C=CC(=O)[C@@]3(C)O[C@@]213,7,0
COc1cc(C)c(Oc2cc(C)cc(O)c2)c(O)c1,-9,0
N#CC(C#N)=Cc1ccc(O)c(O)c1,0,-1
Cc1c(O)c(C(=O)O)c(O)c2c1[C@H](C)[C@@H](C)OC2=O,-6,-1
COc1cc([C@@H]2c3cc4c(cc3[C@H](OC(C)=O)[C@H]3COC(=O)[C@@H]23)OCO4)cc(OC)c1OC,33,1
CC(CCc1ccc(O)cc1)O[C@@H]1O[C@H](CO[C@H]2OC[C@](O)(CO)[C@H]2O)[C@@H](O)[C@H](O)[C@H]1O (some centres undefined),-8,-1
COc1cc([C@@H]2c3cc4c(cc3[C@@H](O)C3COC(=O)C32)OCO4)cc(OC)c1O (some centres undefined),50*,3
CN1C(=O)NC(=O)/C(=C\C=C\c2ccco2)C1=O,-3,0
S=C(Nc1ccccc1)N1CCCCC1c1cccnc1 (centres undefined),-7,1
C[C@H]1CC[C@@H]2[C@@H](C)[C@H]3[C@H](C[C@H]4[C@@H]5CC=C6CC(O[C@@H]7O[C@H](CO)[C@@H](O)[C@H](O[C@@H]8O[C@H](CO)[C@@H](O)[C@H](O)[C@H]8O)[C@@H]7O[C@@H]7O[C@@H](C)[C@H](O)[C@@H](O)[C@H]7O)CC[C@]6(C)[C@H]5CC[C@]34C)N2C1 (some centres undefined),81*,-2
O=C(CCl)c1cc(Br)c(Br)s1,35,4
CC1C/C=C/C2C3OC3(C)C(C)C3C(Cc4ccccc4)NC(=O)C23OC(=O)O/C=C/C(C)(O)C1=O (centres undefined),3,16*
CC[C@@]1(O)C(=O)OCc2c1cc1n(c2=O)-c2cc3ccccc3nc2C1,121*,0
CC[C@@]12CCCN3CC[C@]4(c5cccc(OC)c5N(C(C)=O)[C@@H]4CC1)[C@H]32,3,0
C[C@H]1CC[C@@H]2[C@@H](C)[C@H]3[C@H](C[C@H]4[C@@H]5CC=C6C[C@@H](O[C@@H]7O[C@H](CO)[C@H](O)[C@H](O[C@@H]8O[C@H](CO)[C@@H](O)[C@H](O)[C@H]8O)[C@H]7O[C@@H]7O[C@@H](C)[C@H](O)[C@@H](O)[C@H]7O)CC[C@]6(C)[C@H]5CC[C@]34C)N2C1,-1,-1
COc1cc(C2c3cc4c(cc3CC3COC(=O)C32)OCO4)cc(OC)c1OC (centres undefined),64*,3
